# Only some compounds are listed: those with a hit (about 19% of all), similar ones and a draw of the others.
# SW480 rerep = A quantitative high throughput screen for small molecules that induce DNA re-replication in SW480 colon adenocarcinoma cells | SW480 DNA re-replication, Hoechst DNA content imaging, 48 h | Potency, µM (doses to about 46.1 µM), for inactives: at the top dose re-replication activation, usual class: activators | actives 1.8% (n = 340,000) | AID 624297, 2012; further: potency means the concentration at half of the fitted maximal effect; % of control where 0% means no effect; nearly all actives have a fitted effect of over 55% in size
#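 Per well, 250 cells were exposed to pinned compound for 48 hr. Nuclear DNA was visualised with Hoechst (40 min, 37 C) and total object intensity recorded by fluorescence scanning.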
# DT40 TDP1 no CPT = qHTS for Inhibitors of human tyrosyl-DNA phosphodiesterase 1 (TDP1): qHTS in cells in absence of CPT; actives 15% (n = 420,000); AID 686978, 2013; DT40 Tdp1-/- hTDP1 cells, no CPT, ATP luminescence, 48 h; Potency, µM (doses to about 46.2 µM), for inactives: at the highest dose activity change, negative = growth inhibition, actives largely listed as inhibitors; further: potency means the concentration at half of the fitted maximal effect; on the % scale 0 is the no-effect control and ±100 the full control effect; nearly all actives have a fitted effect of over 55% in size
#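 Chicken DT40 Tdp1-/- cells stably complemented with human TDP1 were seeded at 400 cells/well with DMSO in place of 20 nM camptothecin. After compound pinning, cells grew at least 48 hr at 37 °C; viability read by CellTiter-Glo luminescence.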
# BCR signal inh = qHTS Assay to Find Inhibitors of Chronic Active B-Cell Receptor Signaling; ABC-DLBCL IkBa-CBG/CBR reporter, luminescence ratio, 4 h; Potency, µM (highest dose often 46.1 µM), without a hit: at the top dose activity change, negative = inhibition, most hits filed as inhibitors; actives 0.05% (n = 340,000); AID 493014, 2011; active means well fitted inhibition curve with a large enough effect in the signal ratio, with a control signal flat, not every such curve was filed as active; inconclusive means small, poorly fitted or top-dose-only effect, or effect the other way, or a change in a side signal; the % refers to the signal ratio;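 further: potency means the concentration at half of the fitted maximal effect; plate controls were basal doxycycline-induced cells for no effect and cells given 10 µM MG132 for full effect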
#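 Cell line TMD8 (human ABC DLBCL), stably expressing tet-inducible CBG68-IkBa fusion and CBR; IMDM/0.5% FBS; cpd up to 46 uM; dox induction, 4 h, 37C/5% CO2; dual luminescence; green/red ratio; MG132 control.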
# MCF10A rerep = A quantitative high throughput screen for small molecules that induce DNA re-replication in MCF 10a normal breast cells | MCF 10A DNA re-replication, Hoechst nuclear intensity, 48 h | Potency, µM (highest dose often 46.1 µM), for inactives: at the highest dose activity, positive = re-replication, most hits filed as activators | actives 2.9% (n = 350,000); further: potency means the concentration at half of the fitted maximal effect; % of control where 0% means no effect; nearly all actives have a fitted effect of over 50% in size
# IL1B secr inh = qHTS for Inhibitors of Inflammasome Signaling: IL-1-beta AlphaLISA Primary Screen; activity change, % at 57.5 µM; actives 4.7% (n = 360,000); THP-1 LPS/ATP IL-1B secretion, AlphaLISA, 16 h; active compounds read low; in the data active means activity change below about -50%; inconclusive means mostly about -30% to -49%; further: on the % scale 0 is the no-effect control and ±100 the full control effect
#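 Secreted IL-1B measured by AlphaLISA bead assay after 16 h compound exposure of THP-1 cells; compounds (final up to 57.5 uM) added 1 h before LPS (250 ng/mL) and ATP (1.25 mM) stimulation; lower signal means less secretion.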
# DT40 TDP1 CPT = qHTS for Inhibitors of human tyrosyl-DNA phosphodiesterase 1 (TDP1): qHTS in cells in presence of CPT; actives 12% (n = 420,000); chicken DT40 Tdp1-/-;hTDP1 cells + 20 nM CPT, ATP luminescence, 48 h; Potency, µM (highest dose often 46.2 µM), inactives show top-dose activity change, negative = growth inhibition, most hits filed as inhibitors; AID 686979, 2013; further: potency means the concentration at half of the fitted maximal effect; on the % scale 0 is the no-effect control and ±100 the full control effect; nearly all actives have a fitted effect of over 55% in size
#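 Chicken DT40 Tdp1-/- cells complemented with human TDP1, 400 cells/well, exposed to compounds plus 20 nM camptothecin for at least 48 h at 37 C; viability read as ATP content by CellTiter-Glo luminescence.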
# Numbers without * were called inactive; u = inconclusive; x = not tested or not shown; [ ] = remark or other dose. Unless noted, the call rests on the fitted dose curve; in most records, active means well fitted curve in the direction sought with a large enough effect; inconclusive means small, poorly fitted or top-dose-only effect, or another doubt; inactive means no such curve, though single readings can be large; an effect the other way counts as inactive or inconclusive.
SMILES,SW480 rerep,DT40 TDP1 no CPT,BCR signal inh,MCF10A rerep,IL1B secr inh,DT40 TDP1 CPT
COc1ccc(CNC(=O)C23CC4CC(CC(Br)(C4)C2)C3)cc1,-79%,1%,0%,-32%,-10,-5%
O=C(Cc1ccc(F)cc1)N[C@@H]1c2ccccc2CC[C@H]1OCc1ccccc1,10%,-24%,0%,-1%,-8,-16%
CCOC(=O)Cn1c(=O)c2c(nc(Br)n2Cc2ccccc2Cl)n(C)c1=O,12%,23µM*,4%,16%,-24,18µM*
O=C(Cn1cccn1)N1CCOc2c(cc(-c3ncc(C(F)(F)F)cc3Cl)cc2OCC2CCCO2)C1 (centres undefined),x,-17%,x,x,x,-15%
CCCOC1CCCN(C(=O)c2cc(COc3ccc(F)c(F)c3)on2)C1 (centres undefined),11%,-30%,1%,u,-9,u
COc1cc(CN2CCNC(=O)C2CC(=O)NC2CCC2)cc(OC)c1 (centres undefined),2%,6%,0%,-5%,8,-5%
NC(Cc1ccc(Cl)cc1)c1csc(Nc2ccc(C(=O)c3ccccc3)cc2)n1 (centres undefined),x,21µM*,x,x,0,21µM*
O=C1NC(Cc2ccc(O)cc2)c2nc3ccc(Br)cc3c(=O)n2-c2cc3ccccc3cc21 (centres undefined),x,9.2µM*,x,x,-24,12µM*
Cc1c(C(=O)N2C[C@@H](C)O[C@@H](C)C2)oc2c(F)cccc12,-9%,u,4%,-4%,6,u
Cc1ccc(CNC(=O)C2c3ccccc3C(=O)N3CCc4ccccc4C23)o1 (centres undefined),u,23µM*,-4%,18µM*,-4,u
CCc1ccccc1NS(=O)(=O)c1ccc2c(c1)C(C)(C)C(=O)N2C,-6%,u,5%,1%,39,u
CCN(CC)S(=O)(=O)c1nnc(NC(=O)COc2ccc(Cl)cc2)s1,x,-13%,x,x,x,u
O=C(O)c1ccc(CN2C(=O)c3ccccc3S2(=O)=O)cc1,-5%,-4%,2%,0%,2,-4%
Cc1ccc(/C=C/c2onc(C)c2S(=O)(=O)N2CCC(C(=O)Nc3cccc(C#N)c3)CC2)cc1,x,3.7µM*,x,x,x,3.3µM*
COC(=O)CSc1nc2ccccc2nc1SCC(=O)OC,18µM*,2%,9%,23µM*,0,4%
Cc1ccc2c(CSc3nncn3C)cc(=O)oc2c1C,5%,15%,-1%,-31%,22,5%
COc1cc(NCCC(=O)c2cccs2)c(OC)cc1Cl,u,4.6µM*,-5%,21µM*,-9,3.7µM*
CC(C)(C)c1ccc(-n2ncc3c2CCCC3NC(=O)CCC2=NNC(=O)CC2)cc1 (centres undefined),x,3.3µM*,x,x,4,9.2µM*
CN=c1scc(-c2ccc(OC)cc2)n1/N=C(\C)c1cccnc1,13%,18µM*,-21%,30%,-27,u
Cc1cc(C)c2c(=O)cc(C(=O)Nc3ccc(S(=O)(=O)Nc4nc(C)cc(C)n4)cc3)oc2c1,x,u,x,x,x,12%
O=S(=O)(Nc1c(S(=O)(=O)c2ccccc2)c2nc3ccccc3nc2n1C1CCCCC1)c1ccccc1,14%,5.2µM*,u,2.9µM*,-69*,9.2µM*
CCN(CC)CCNC(=O)CN1C(=O)c2cccnc2Oc2ccc(C)cc21,x,-12%,x,x,x,-4%
C=CCc1ccc(OCCOCCOc2cccc3cccnc23)c(OC)c1,-13%,29µM*,1%,u,-12,u
O=Cc1cc2c(cc1[B-](F)(F)F)OCO2,16µM*,u,x,-52%,1,u
Cc1ccccc1C(=O)N(C)Cc1ccccc1,-24%,u,8%,u,-1,-9%
SMILES,SW480 rerep,DT40 TDP1 no CPT,BCR signal inh,MCF10A rerep,IL1B secr inh,DT40 TDP1 CPT
C=CCOc1cccn2c(N(C)C(=O)c3ccc(OC)cc3)c(CC)nc12,x,-22%,x,x,0,u
O=C1CCC/C=C/C[C@H](CC(=O)N(CCO)Cc2ccccc2)C(=O)N[C@@H](Cc2ccccc2)CO1,-1%,21µM*,4%,-1%,-9,u
CCCN(CC(=O)Nc1ccccc1C)C(=O)c1ccc(N2CCCC(C)C2)c([N+](=O)[O-])c1 (centres undefined),-134%,u,x,u,-71*,u
CCCCCCNC(=O)CC(c1ccccc1)c1cc(Br)ccc1O (centres undefined),1%,26µM*,u,u,u,u
Cc1cccc(C)c1C(O)c1ncc(-c2ccc(F)cc2)[nH]1 (centres undefined),x,u,x,x,-7,u
CC(=O)c1c(C)[nH]c(C(=O)NCC2CCCCC2)c1C,5%,-9%,u,14%,12,-2%
CCn1c(-c2ccccc2F)nc2cc(NC(C)=O)cc(C(=O)N(C)Cc3ccc4nccnc4c3)c21,x,-20%,x,x,x,u
O=C(COc1cc(F)ccc1[N+](=O)[O-])Nc1cccc(S(=O)(=O)NC2=NCCC2)c1,-15%,-20%,6%,8%,-2,-28%
COCCCNC(=S)N1CCCN(c2nc3cc(C)c(C)cc3cc2C#N)CC1,u,u,-4%,18µM*,-74*,u
CCCCCCNC(=O)N1C/C=C\C(c2ccc(OC)cc2)N(Cc2ccc(F)cc2)C(=O)C1 (centres undefined),-12%,23µM*,-5%,1%,16,u
Cc1ccc(CNC(=O)c2ccc3nc(N4CCCCC4)sc3c2)cc1,x,-19%,x,x,x,-25%
CC1(C(=O)NS(=O)(=O)Cc2ccccc2)CCN1C(=O)C1(c2ccc(Cl)cc2)CCC1 (centres undefined),x,-17%,x,x,30,u
COc1cc(C(=O)N2c3ccccc3CCC2C)cc(OC)c1OC (centres undefined),1%,9.2µM*,-1%,u,7,18µM*
Cc1ccc(-c2nc3ccccc3n3nnnc23)cc1,2%,7.3µM*,2%,7%,2,13µM*
Cc1cccc(NC(=O)CN2CCc3cc4c(cc3C2C)OCCCO4)c1 (centres undefined),u,u,u,13%,-54*,u
NCCSc1nc2ccccc2s1,x,11µM*,x,x,x,u
CCN1CCN(c2ccc(S(=O)(=O)N3CCCCC3)cc2NC(=O)c2cccc(Cl)c2)CC1,-294%,u,-6%,31%,u,-19%
Cc1c(Cl)cccc1NC(=S)N1CCC(N(C)CC2CCCO2)CC1 (centres undefined),7%,1%,u,11%,-11,3%
O=S(=O)(c1ccc2c(c1)CCN2)N1CCCC1,-19%,9%,3%,1%,0,-4%

# High-throughput results as filed in PubChem BioAssay.
